In PubChem BioAssay AID1578 (Sanford-Burnham Center for Chemical Genomics, 2009):
About 3,000 (1%) of roughly 290,000 compounds were called active. Rule as the data show it: active = inhibition mostly above about 36% (no sharp cut-off); inactive = mostly below about 34%. Only a selection was taken, and actives are over-represented in it overall.

test: NOD1 signaling inhibitors, primary screen, cell-based, luminescence, uHTS (AID 1578); details: NOD1-driven NF-kB luciferase reporter cells, at 4 µM, stronger effect = higher value;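 also: HEK-293T reporter cells stimulated with the NOD1 agonist gamma-tri-DAP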

inhibition, inactive:
O=c1nc(SCc2ccc(Cl)cc2)nc(-c2ccccc2)[nH]1 -3.2%, CC(=O)c1cccc(Nc2ccc(-c3ccccc3F)nn2)c1 -57.9%, CCc1c(C)nc2ncnn2c1NCCc1ccc(OC)cc1 53.3%, CCSc1nnc(NC(=O)c2cc(C)on2)s1 -22.4%, CCC1CCCCN1C(=O)CCCc1ccccc1 (stereo not drawn) -21%, Cn1nc([N+](=O)[O-])c(C(C#N)c2nc3ccccc3n2C)c(Cl)c1=O (stereo not drawn) 23.7%, COc1cccc(/C=N/N(C)C2=NS(=O)(=O)c3ccccc32)c1O -15.4%, COn1c(-c2ccccc2)nc2ccc(Cl)cc21 -72.4%, CN1C(=O)c2cccc(NC(=O)Cc3ccccc3)c2C1=O 5.1%, C/C(=N/OCC(=O)NCCCCCCNC(=O)CO/N=C(/C)c1cccs1)c1cccs1 -2.7%, COc1ccc(OC)c(-c2cc(C(=O)NCCN3CCOCC3)no2)c1 -5.6%, COc1cc(NC(=O)CN2C(=O)CN(C)C2=O)c(C)cc1[N+](=O)[O-] -27.7%, CCCC(=O)NC(=S)Nc1cccc(Cl)c1N1CCCC1 -26.8%, Cc1ccccc1OCC(=O)Nc1ccc2[nH]ncc2c1 -17.7%, Cc1nn(C)c(Oc2ccccc2)c1CCNS(=O)(=O)c1ccccc1 14.8%, COC(=O)c1c(N)sc(Cc2ccccc2)c1C -28.7%, COc1cccc2cc(-c3cc(=O)oc4ccc(OCC(C)=O)cc34)oc12 39%, CCOC(=O)N1CCN(C(=O)c2cc3cc(OC)c(OC)cc3[nH]2)CC1 -3.4%, Clc1cncc(Cl)c1N/N=C/c1ccccc1 -10.5%, COC(=O)c1cccc(NC(=O)/C=C/c2ccc3c(c2)OCO3)c1 69%, COc1ccc(NC2CCCN(C(=O)CCCN3CCCCC3=O)C2)cc1 (stereo not drawn) 19.3%, COc1ccc(OC)c2c(C)cc(N3CCN(C(=O)c4ccc(C)cc4)CC3)nc12 -12.9%, C#CCSc1ncc(S(=O)(=O)c2ccccc2)c(=O)[nH]1 7.6%, COc1ccccc1CNC(=O)CSc1n[nH]c(N)n1 -8.6%, COc1ccc(OC)c(NC(=S)NC(=O)c2ccc(Br)o2)c1 -27.7%, O=C(O)CSc1nnc(-c2ccc(Cl)cc2Cl)n1-c1ccc(Br)cc1 14.7%, COc1cccc(/C=C2\SC(=S)N(CCCC(=O)N3CCCCC3)C2=O)c1 0%, C(=N\Nc1nc(N2CCCC2)nc(N2CCCC2)n1)/c1ccccc1OCc1ccccc1 7.9%, CC(c1ccccc1)c1nnc(NC(=O)c2ccc3c(c2)OCO3)s1 (stereo not drawn) 5.6%, O=C(N[C@@H]1CCC(=O)N(CC[C@H](Oc2ccccc2)c2ccccc2)CC1)OCc1ccccc1 53.8%, COc1cccc(C(=O)NCCNC(=O)c2ccc(C)nc2)c1 -6.6%, Cc1ccc(C(=O)NCCn2cc(SCC(=O)Nc3cc(C)on3)c3ccccc32)cc1 -10.3%, COc1ccc(CCNC(=O)Cn2c(=O)n(-c3cc(F)ccc3F)c(=O)c3sccc32)cc1OC -47.6%, CN(Cc1ccccc1)C(=O)c1cc(=O)[nH]c2ccccc12 6.3%, O=C(CN1CC[C@@]2(O)CCCC[C@H]2[C@@H]1c1ccc(F)cc1)NCc1ccco1 -15%, O=C(CSCc1ccc(Cl)cc1)Nc1ccccc1O -40%, O=C(CCC(=O)OCC(=O)c1ccc(-c2ccccc2)cc1)Nc1cccc(Cl)c1 7.8%, COc1ccc(S(=O)(=O)N2CCC(NC(=O)c3cccc(F)c3)CC2)cc1 -7.7%, Cc1[nH]n2c(=O)cc(C(C)C)nc2c1-c1ccccc1 -8.4%, O=C(O)/C=C/c1ccccc1[N+](=O)[O-] 2.2%, COc1ccc(-c2noc(N3CCC(C(=O)NCc4ccc(F)cc4)CC3)n2)cc1 -38.2%, O=C(CSc1ccc2nnc(-c3ccncc3)n2n1)Nc1ccc2c(c1)OCCO2 9.6%, CCN(CC)S(=O)(=O)c1cc([N+](=O)[O-])ccc1NNC(=O)Nc1ccccc1 -23.4%, COc1ccc(-c2c(NC(=O)c3ccco3)n(-c3ccccc3)nc(C)c2=O)cc1 -7.7%, N#C/C(=C(/O)CN1CCOCC1)c1nc(-c2ccccc2)cs1 -15.4%, CN(CCC#N)c1ccc(/C=C(\C#N)c2ccccn2)cc1 30.9%, Cc1ccc(-c2cc(C)nc3ncnn23)cc1 -4.1%, O=C(Nc1cc(Sc2ccccn2)cc([N+](=O)[O-])c1)c1cccc(Cl)c1 15.3%, O=C(c1cc2ccccc2oc1=O)N(c1ccccc1)C1C=CS(=O)(=O)C1 (stereo not drawn) 5.4%, COc1ccc(Cl)cc1C(=O)Nc1cccc2ncccc12 13.1%, COCCNC(=O)CCCC(=O)NCCOC -16.8%, Cn1c(=O)n(C)c2cc(/C=N/NC(=O)c3ccc(Cl)cc3)ccc21 -11.1%, COc1ccc(/C=N/Nc2ccc(C(=O)O)cc2)cc1OC -8.6%, O=C(O)c1ccc(S(=O)(=O)N2CCC(Cc3ccccc3)CC2)cc1 2.5%, Cc1ccc(/C=[N+](/[O-])C2SC(=S)N(C)C2(C)C)cc1 (stereo not drawn) -10.5%, COc1ccc(C(=O)/C=C/C(=O)N(CC(=O)NC2CCCCC2)Cc2ccc(F)cc2)c(O)c1 16.3%, O=C(C[N+]1(CC#Cc2ccccc2)CCOCC1)c1ccccc1 -26.9%, Cc1cc(-c2ccc(C)c(S(=O)(=O)NCc3ccc(OC(C)C)cc3)c2)on1 -14.2%, O=C(O)c1ccc(NC(=O)c2cccc(N3C(=O)C4C5CCC(C5)C4C3=O)c2)cc1 (stereo not drawn) -29.6%, Cc1nonc1NC(=O)CSc1nc(C23CC4CC(CC(C4)C2)C3)nc2ccccc12 2.5%, Fc1ccc(C2=NN(c3ccccc3)C(c3ccco3)C2)cc1 (stereo not drawn) 4%, Cc1ccc(SCc2cc(=O)[nH]c(/N=C(\N)Nc3cccc4ccccc34)n2)cc1 -11.6%, CCOC(=O)N1CCN(CC(=O)Nc2ccc(F)c(F)c2)CC1 10.6%, COc1ccc(OC)c2sc(NC(=O)c3ccc(S(=O)(=O)N(C)C)cc3)nc12 -12.2%, CC(C)Nc1nc(Cl)nc(N(C#N)CN2C(=O)c3ccccc3S2(=O)=O)n1 -4.8%, Cc1csc(NC(=O)c2cc3c(s2)CCCC3)n1 -106%, Cc1ccc(NC(=O)c2cc(=O)c3ccccc3o2)cc1S(=O)(=O)N1CCOCC1 -6.6%, Cc1ccc(NC(=O)/C(C#N)=C/c2ccccc2C(F)(F)F)cc1 -32.5%, Cc1nn(-c2ccccc2)c(=O)c2ccccc12 -47.4%, CCC(=O)Nc1nc2ccccc2n1CCN(C)C -15.3%, Oc1[nH]c2ccccc2c1N=NC(=S)NCC1CCCO1 (stereo not drawn) -1%, Cc1ccc(CSC2=NCCN2C(=O)C(C)Oc2ccccc2)cc1 (stereo not drawn) -38.3%, c1ccc2c(CCNc3ncnc4nc[nH]c34)c[nH]c2c1 20.4%, N#CCSc1nc2ccccc2c(=O)n1CCC(=O)NCCc1ccccc1 32.7%, COc1cc(/C=C2\CC/C(=C\c3cc(OC)c(OC)c(OC)c3)C2=O)cc(OC)c1OC 23%, CC(=O)n1cc([C@@H]2C=C(C(=O)NCc3ccccc3)O[C@H](OCc3ccc(CO)cc3)C2)c2ccccc21 -7.1%, C=CCSc1nc2sc3c(c2c(=O)[nH]1)CC(C)(CC)OC3 (stereo not drawn) -17.8%, O=C(O)/C(=C\c1cccs1)Sc1nnc(-c2ccc(F)cc2)o1 -11.6%, Cc1cc(C)c2nc(NNC(=O)c3cc(-c4cccs4)nc4ccccc34)sc2c1 -29.4%, C/C(=N\NC(=S)Nc1cccc(C)c1)c1ccccc1 -16.7%, S=c1sc2c(N3CCOCC3)ncnc2n1-c1ccccc1 9%, Cc1ccc2c3c(cccc13)-c1ccccc1C2=O -32.2%, CC(=O)Nc1ccc(NC(=O)c2nc(S(=O)(=O)Cc3cccc(C)c3)ncc2Cl)cc1 8.3%

inhibition, active:
O=C(Nc1ccc(OCC(F)(F)C(F)F)c(C(F)(F)F)c1)c1ccccc1O 77.1%, O=c1oc2ccccc2cc1-c1cn(-c2ccccc2)c(=S)[nH]1 98.5%, NC(=O)C(C(=O)/C=C/c1ccc(Cl)cc1)=C1SCCS1 60.5%, CCC(CO)[n+]1c(C)cc(/C=C2\Sc3ccccc3N2Cc2ccccc2)cc1C (stereo not drawn) 75.9%, CN1C(CC(=O)Nc2ccc(Br)cc2)c2ccccc2CC1(C)C (stereo not drawn) 92.6%, CCCCCCCn1c(NC(=O)CC)nc2ccccc21 109%, Cc1cc(=O)oc(C)c1C(=O)OCC(=O)c1ccc(Cl)cc1 79.2%, COc1ccc(CCn2ccc(O)c(Cc3c(F)cccc3Cl)c2=O)cc1OC 55.5%, S=C(N/N=C/c1ccc(Cl)cc1)N1CCOCC1 63.9%, CC1CCN(c2ccc(-c3cccs3)nn2)CC1 31.4%, O=C(O)c1ccc2c(=O)n3c(nc2c1)/C(=C/c1ccc(F)cc1)CC3 33.3%, COc1cccc2sc(Nc3nnc(-c4cccs4)o3)nc12 84.7%, Cc1cc(C(F)(F)F)c(C#N)c(SCC(=O)Nc2nc3cc(Br)ccc3s2)n1 67.4%, CCOC(=O)C1CCN(Cc2cc(C(C)(C)C)c(O)c(C(C)(C)C)c2)CC1 43.8%, O=C(CCc1[nH]c2ccccc2c1Sc1ccccc1)NCCO 91.3%
